This note sets out measurements from PubChem BioAssay (NCATS).

Results filed as inconclusive are left out. A call without a number means that no potency is given here. Calls of active or inactive are those of the source. Calls come from the whole dose curve; as a rule, active = well fitted activation curve with a large enough effect in the main read-out, with a control signal flat (not every such curve was filed as active); inconclusive = small, poorly fitted or top-dose-only effect, or effect the other way, or a change in a side signal; inactive = flat fitted curve, though single readings scatter.

Chain of 3',5'-cyclic-AMP phosphodiesterase 4B (Homo sapiens) (Q07343 whole entry, looked up): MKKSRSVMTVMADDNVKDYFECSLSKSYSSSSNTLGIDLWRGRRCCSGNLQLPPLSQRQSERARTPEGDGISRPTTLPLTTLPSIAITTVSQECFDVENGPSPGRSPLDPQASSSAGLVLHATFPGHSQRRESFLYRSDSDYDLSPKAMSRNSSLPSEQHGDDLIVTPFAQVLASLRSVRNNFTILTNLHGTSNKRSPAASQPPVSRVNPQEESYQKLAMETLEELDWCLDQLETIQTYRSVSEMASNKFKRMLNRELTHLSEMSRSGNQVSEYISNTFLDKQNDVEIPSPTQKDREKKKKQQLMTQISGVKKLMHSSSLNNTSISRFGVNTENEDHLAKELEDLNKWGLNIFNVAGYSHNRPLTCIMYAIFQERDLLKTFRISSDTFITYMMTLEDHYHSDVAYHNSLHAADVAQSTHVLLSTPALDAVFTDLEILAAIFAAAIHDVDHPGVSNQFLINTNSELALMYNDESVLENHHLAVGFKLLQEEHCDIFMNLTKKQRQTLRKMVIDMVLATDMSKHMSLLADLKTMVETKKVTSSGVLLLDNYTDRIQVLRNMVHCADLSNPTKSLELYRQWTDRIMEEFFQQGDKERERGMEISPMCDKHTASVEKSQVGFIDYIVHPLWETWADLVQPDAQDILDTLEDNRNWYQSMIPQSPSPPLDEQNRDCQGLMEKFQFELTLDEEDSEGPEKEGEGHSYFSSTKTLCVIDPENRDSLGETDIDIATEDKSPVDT

The assay addresses 3',5'-cyclic-AMP phosphodiesterase 4B (Homo sapiens) (UniProt Q07343). Nature of the assay: qHTS Assay for Inhibitors of PDE-IV (AID 607). The following applies: HEK293 ACTOne CNG channel cells, membrane potential fluorescence; series mostly up to 22.9 µM. From the text: NIH Chemical Genomics Center [NCGC]
NIH Molecular Libraries Screening Centers Network [MLSCN]
The cyclic nucleotide phosphodiesterases (PDEs) are proteins that catalyze hydrolysis of 3', 5'-cyclic nucleotides, such as cyclic adenosine monophosphate (cAMP) and cyclic guanosine monophosphate (cGMP), to their corresponding 5'-nucleotide monophosphates. These enzymes play an important role in controlling cellular concentrations of cyclic nucleotides and have a central role in a variety of intracellular signaling events. cAMP PDEs are emerging as a promising class of drug targets in asthma and cardiovascular disease therapeutic areas.
There are no commercially available cell-based screening assays for PDE inhibitors: currently biochemical assays are done using pure substrates (cAMP or cGMP) and purified recombinant PDE enzymes. As with other biochemical screens on intracellular targets, false positives and false negatives may result from issues involving cell membrane permeability, cellular metabolism, and the like.
Here we report the development of a cell-based screening assay for cAMP phosphodiesterase (PDE) inhibitors. The assay is based on the BD ACTOne# technology (BD Biosciences) which utilizes a modified cyclic nucleotide-gated channel (CNG) to monitor intracellular cAMP changes in live cells. The CNG channel is localized on the plasma membrane, and opens when the intracellular cAMP level increases, resulting in ion flux and cell membrane depolarization. The influx of cations through the CNG channel can be quantified using membrane potential (MP) dyes. We modified the BD ACTOne technology to allow the detection of PDE inhibitors, and performed an inhibitor screen for PDE-IV, which is expressed endogenously in HEK293 cells. We optimized this assay in homogeneous 1536-well plate assay format for high throughput screening.
NCGC Assay Protocol Summary:
The medium contained 10% FBS (Invitrogen), 2 mM L-glutamine, and 250 ug/ml G418 (Cellgro) and 1 ug/ml puromycin (Clontech). ACTOneTM parental cells (BD Biosciences) were maintained in the same medium without puromycin.
The activity of the CNG channel was measured by BD ACTOneTM membrane potential dye kit (BD Biosciences). Forskolin, a positive control for cAMP activation and RO 20-1724, a PDE inhibitor, were both purchased from Sigma and solublized in DMSO.
Sequence,Parameter,Value,Description
1,Reagent,3 uL,1000 cells/well 1536 TC treated Black plate
3,Compound,0.5 uL,Kalypsys dispense RO 20-1724 100 uM final [A]
4,Reagent,3 uL,BD membrane potential dye
6,Compound,23 nL,Final concentration was 0.7nM to 22.9uM
8,Detector,EX 535 / EM 590 [B],Envision
Footnotes: [A] The stock 2 mM RO 20-1724 PDE inhibitor was made in 10 % DMSO. Parental cell line received 10 uM forskolin + 100 uM RO. [B] Envsion settings: Bottom Excitation 535/20 nm top emission 590/20, gain of 150 and 5 flashes per well.
Keywords: PDE, PDE-IV, cytotoxicity, flourescence, MLSMR, MLSCN, NIH Roadmap, qHTS, NCGC
(In general: In qHTS, concentration-response curves come from the screen itself.)
`CN1C[C@@H](C(=O)N[C@]2(C)O[C@]3(O)[C@H]4CCCN4C(=O)[C@H](Cc4ccccc4)N3C2=O)C[C@H]2c3cccc4[nH]cc(c34)C[C@@H]21`: the Potency entry was “inactive”.

With `CC(C)[C@@H](CC(=O)N[C@@H]1CCNC[C@H]1C(=O)N[C@H](CC(=O)N[C@@H](CCC(=O)O)CC(=O)O)Cc1ccccc1)NC(=O)C[C@H](Cc1ccccc1)NC(=O)[C@@H]1CNCC[C@H]1N`, the Potency entry is “inactive”.

Take `CCc1c2c(nc3cccc(OC)c13)OC(CC)C2` (stereo not given): the Potency result is “inactive”.

Consider `COc1cc([C@H]2c3cc4c(cc3[C@@H](O[C@H]3O[C@H]5CO[C@@H](C)O[C@H]5[C@@H](O)[C@@H]3O)[C@@H]3COC(=O)[C@H]23)OCO4)cc(OC)c1O`, for which the Potency result was “inactive”.

As to `O=C(O)[C@H]1C[C@@H](CP(=O)(O)O)CCN1`, the Potency entry is “inactive”.

On to `COC(=O)[C@@]1(Cc2ccc(F)cc2)[C@H]2c3cc(C(=O)N4CCCC4)n(Cc4ccccc4)c3C[C@H]2CN1C(=O)c1ccccc1`, for which the Potency entry is “inactive”.

`COC(=O)[C@@]1(Cc2ccccc2)[C@H]2c3cc(C(=O)N4CCCC4)n(Cc4ccc(S(C)(=O)=O)cc4)c3C[C@H]2CN1C(=O)c1ccccc1`: the Potency result was “inactive”.

`CCCCCC[C@@H]([C@H](C)O)n1cnc2c(N)ncnc21`: the Potency result is “inactive”.

Regarding `CC1=C(C(=O)OCc2ccccc2)C(c2ccccc2)NC(=O)N1CCCCCC(=O)O` (stereo not given), the Potency entry is “inactive”.

For `NCCC[C@@](N)(C(=O)O)C(F)F`, the Potency entry was “inactive”.

Regarding `COC(=O)[C@@]1(Cc2ccccc2)[C@H]2c3cc(C(=O)N4CCCC4)n(CC4CC4)c3C[C@H]2CN1C(=O)c1ccccc1`, the Potency entry was “inactive”.

For the compound `COc1cc(C(=O)O[C@@H]2CC(C)=CC[C@@]3(C)CC[C@](O)(C(C)C)[C@H]23)ccc1O`, the Potency result was “inactive”.

On to `Cc1ccc(C(=O)[C@@H]2[C@@H]3[C@@H](C(=O)[C@@H]4OC[C@H]3O4)[C@@H]3C=Cc4ccccc4N23)cc1`, for which the Potency entry was “inactive”.

With `C[C@@H](C(=O)O)[C@@H]1C[C@@]1(C)[C@@H](NC(=O)OCc1ccccc1)c1ccccc1`, the Potency entry is “inactive”.

With `Cc1cc(C(C)(C)CC(C)(C)C)ccc1OCCOCC[N+](C)(C)Cc1ccccc1`, the Potency entry was “inactive”.

On to `COC(=O)[C@@]1(Cc2ccc(OC)cc2)[C@H]2c3cc(C(=O)N4CCCC4)n(Cc4c(CO)[nH]cc(C)c4=O)c3C[C@H]2CN1C(=O)c1ccccc1`, for which the Potency entry was “inactive”.

As to `O=C(NCc1ccccc1)[C@@H]1C[C@H]1[C@@H](NP(=O)(c1ccccc1)c1ccccc1)c1ccccc1`, the Potency result is “inactive”.

Take `CC(=O)N1CC2(CC2)CC1c1ccccc1` (stereo not given): the Potency result is “inactive”.

Take `CN1[C@@H]2CC(OC(=O)[C@@H](CO)c3ccccc3)C[C@H]1[C@H]1O[C@H]12` (stereo not given in full): the Potency result was “inactive”.

As to `NCCC[C@@H](CC(=O)N[C@@H]1CCNC[C@H]1C(=O)N[C@H](CC(=O)N[C@@H](CCC(=O)O)CC(=O)O)Cc1ccccc1)NC(=O)C[C@H](CO)NC(=O)[C@@H]1CCCC[C@H]1N`, the Potency result is “inactive”.

As to `COC(=O)C1(CC(C)C)C=C2C(=C(c3ccccc3)C(=O)C2C)CN1` (stereo not given), the Potency entry is “inactive”.

As for `CC1=C(\C=C/C(C)=C/C=C\C(C)=C\CO)C(C)(C)CCC1`, the Potency result is “inactive”.

In the case of `O=C(O)c1cc(Cl)cc(Cc2cc(Cl)cc(C(=O)O)c2O)c1O`, the Potency entry was “inactive”.

On to `CCCc1cc2c(n1Cc1cc(F)cc(F)c1)C(C)C1CN(C(=O)c3ccccc3)C(C)(C(=O)OC)C21` (stereo not given), for which the Potency result was “inactive”.

In the case of `CC(=O)O[C@H]1CC[C@@]2(C)[C@@H](CC[C@@]3(C)[C@H]2C(=O)C=C2[C@H]4C[C@](C)(C(=O)OCCN5CCCCC5)CC[C@]4(C)CC[C@@]23C)C1(C)C`, the Potency result was “inactive”.

Take `C[C@@H](C(=O)Nc1ccc2ccccc2c1)[C@@H]1C[C@@]1(C)[C@@H](NC(=O)Oc1ccc(F)cc1)c1ccccc1`: the Potency result is “inactive”.

As to `OC1c2ccccc2-c2nc3ccccc3cc21` (stereo not given), the Potency entry is “inactive”.

`NCCC[C@@H](CC(=O)N[C@@H]1CCCC[C@H]1C(=O)N[C@H](CC(=O)N[C@@H](CCC(=O)O)CC(=O)O)Cc1c[nH]c2ccccc12)NC(=O)C[C@H](Cc1c[nH]c2ccccc12)NC(=O)[C@@H]1CNCC[C@H]1N`: the Potency entry is “inactive”.

For the compound `CC[C@H]1C2=C3C(CC[C@H]4C(OCc5ccc(F)cc5C(F)(F)F)OC[C@](C)([C@@H]34)N(C(=O)OC(C)(C)C)C2)C(COC)C1COC` (stereo not given in full), the Potency entry was “inactive”.

Regarding `CCN1CCC[C@@H]1CNC(=O)c1c(OC)ccc(I)c1O`, the Potency result is “inactive”.

Turning to `CC(=O)O[C@@H]1[C@H]([N+]2(C)CCCCC2)C[C@@H]2[C@@H]3CC[C@@H]4C[C@@H](OC(C)=O)[C@H]([N+]5(C)CCCCC5)C[C@@]4(C)[C@H]3CC[C@]21C`, the Potency entry was “inactive”.

In the case of `CC(C)[C@@H](CC(=O)N[C@@H]1CCCC[C@H]1C(=O)N[C@H](CC(=O)N[C@@H](CCC(=O)O)CC(=O)O)Cc1ccccc1)NC(=O)C[C@H](Cc1ccccc1)NC(=O)[C@@H]1CCCC[C@H]1N`, the Potency entry is “inactive”.

Turning to `CC(C)C[C@@H](CC(=O)N[C@@H](CCCN)CC(=O)N[C@@H]1CCCC[C@H]1C(=O)N[C@H](CC(=O)N[C@@H](CCC(=O)O)CC(=O)O)Cc1ccccc1)NC(=O)[C@@H]1CNCC[C@H]1N`, the Potency entry is “inactive”.

Turning to `CCc1c2c(nc3ccc(OC)cc13)COC2`, the Potency entry was “inactive”.

On to `CC(C)[C@@H](CC(=O)N[C@@H]1CCCC[C@H]1C(=O)N[C@H](CC(=O)N[C@@H](CCC(=O)O)CC(=O)O)Cc1ccccc1)NC(=O)C[C@H](Cc1c[nH]c2ccccc12)NC(=O)[C@@H]1CNCC[C@H]1N`, for which the Potency entry was “inactive”.

Regarding `CCc1c2c(nc3cccc(C(C)C)c13)-c1cccc(=O)n1C2`, the Potency result is “inactive”.

`CC(C)C[C@@H](CC(=O)N[C@@H](CCCN)CC(=O)N[C@@H]1CCNC[C@H]1C(=O)N[C@H](CC(=O)N[C@@H](CCC(=O)O)CC(=O)O)Cc1c[nH]c2ccccc12)NC(=O)[C@@H]1CNCC[C@H]1N`: the Potency entry was “inactive”.

Turning to `COC(=O)[C@@]1(Cc2ccccc2)[C@H]2c3cc(C(=O)N4CCCC4)n(Cc4ccccn4)c3C[C@H]2CN1C(=O)c1ccccc1`, the Potency entry was “inactive”.

In the case of `Cc1cc(C(=O)N[C@H](c2ccccc2)[C@@]2(C)C[C@@H]2[C@@H](C)C(=O)Nc2ccc3ccccc3c2)n(C)n1`, the Potency entry is “inactive”.

`CC(C)C[C@@H](CC(=O)N[C@H](CC(=O)N[C@@H]1CCNC[C@H]1C(=O)N[C@H](CC(=O)N[C@@H](CCC(=O)O)CC(=O)O)Cc1ccccc1)C(C)C)NC(=O)[C@@H]1CCCC[C@H]1N`: the Potency result was “inactive”.
